Only some compounds are listed: those with a hit (about 2.4% of all), similar ones and a draw of the others.
HepG2 tox-1 – qHTS for Inhibitors of TGF-b: Cytotox Counterscreen; HepG2 CAGA-GFP viability, ATP luminescence, 18 h; Potency, µM (doses to about 46.1 µM), without a hit: at the highest dose activity change, negative = cytotoxicity, usual class: cytotoxic; 410,000 compounds, 0.76% hits
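HepG2 CAGA-GFP cells (1000/well, DMEM with 1% FBS) received compound, then TGF-beta at 500 pg/mL final, and were incubated 18 hours at 37 degrees C. Viability was read by CellTiter-Glo luminescence. Media-only wells were set as complete cell-killing and DMSO as no toxicity.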
Apoferritin bind – qHTS Assay for Identification of Novel General Anesthetics; Ferritin light chain (Equus caballus), P02791; apoferritin/1-aminoanthracene competitive binding, fluorescence; Potency, µM (highest dose often 77.5 µM), inactives show at the highest dose activity change, negative = displacement, usual class: inhibitors; 350,000 compounds, 0.074% hits; also: % is scaled to controls: 0 for no effect and ±100 for the full control effect; nearly all actives have a fitted effect of over 20% in size
Target sequence (P02791 2-175 limits assumed): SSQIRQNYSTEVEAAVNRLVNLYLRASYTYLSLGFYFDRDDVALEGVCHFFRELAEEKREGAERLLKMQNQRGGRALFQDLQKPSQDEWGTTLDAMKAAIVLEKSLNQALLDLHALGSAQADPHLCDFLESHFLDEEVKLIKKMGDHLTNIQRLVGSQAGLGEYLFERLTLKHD
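Concentration-response curves derived by four-parameter Hill fitting of normalized fluorescence, where compounds displaced 1-AMA from 10 uM horse apoferritin following a brief 10 min room-temperature incubation; propofol titration acted as positive control.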
ATXN2 expr inh – Primary qHTS for Inhibitors of ATXN expression; HEK-293 ATXN2-luciferase reporter, luminescence, 24 h; Potency, µM (highest dose often 57 µM), inactives show at the top dose activity change, negative = inhibition, most hits filed as inhibitors; 360,000 compounds, 0.72% hits; AID 1745845, 2022; also: % is scaled to controls: 0 for no effect and ±100 for the full control effect; nearly all actives have a fitted effect of over 55% in size
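qHTS (up to 57 uM final) was run with 24 h compound exposure of reporter cells at 37 °C. Each well was multiplexed: SteadyGlo luminescence measured ATXN2-luciferase expression after a fluorogenic Gly-Phe-AFC viability readout (25 uM final).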
TGFb SMAD3 inh – qHTS for Inhibitors of TGF-b | 410,000 compounds, 1.2% hits | Potency, µM (titrated, usually from 46.1 µM), without a hit: at the highest dose activity, negative = inhibition, hits mostly inhibitors | HepG2 CAGA-GFP TGF-b/SMAD3 reporter, GFP fluorescence, 18 h; TGF-beta stimulated, 500 pg/mL final; also: % is scaled to controls: 0 for no effect and ±100 for the full control effect; nearly all actives have a fitted effect of over 65% in size
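First, reporter cells (HEPG2 CAGA-GFP) rested 2 h at 37 degrees C. Next, compounds were pinned in and TGF-beta added to 500 pg/mL final. After 18 h, GFP was imaged per cell and summed per well.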
ATXN viability – Viability Counterscreen for Primary qHTS for Inhibitors of ATXN expression. S2 cells (HEK-293 line with an ATXN2-luciferase reporter) viability, CellTiter-Fluor protease fluorescence, 24 h. Potency, µM (doses to about 56.7 µM), most hits filed as cytotoxic. 400,000 compounds, 0.49% hits; also: nearly all actives have a fitted effect of over 40% in size
TGFb CAGA inh – qHTS for Inhibitors of TGF-b: Confirmation of Cherry Picks. shares compounds with TGFb SMAD3 inh. HepG2 CAGA-GFP TGF-b reporter, GFP fluorescence, 18 h; cells stimulated with TGF-beta, 500 pg/mL. Potency, µM (highest dose often 46.1 µM), inactives show top-dose activity, negative = inhibition, hits mostly inhibitors. 1,600 compounds, 63% hits. AID 720534, 2013; also: % is scaled to controls: 0 for no effect and ±100 for the full control effect; nearly all actives have a fitted effect of over 65% in size
HepG2 tox-2 – qHTS for Inhibitors of TGF-b: Cytotox Counterscreen for Cherry Picks. shares compounds with TGFb SMAD3 inh. HepG2 CAGA-GFP viability, ATP luminescence, 18 h; cells stimulated with TGF-beta, 500 pg/mL. Potency, µM (highest dose often 46.1 µM), for inactives: at the highest dose activity, negative = cytotoxicity, usual class: inhibitors. 1,600 compounds, 27% hits. AID 720535, 2013; also: % is scaled to controls: 0 for no effect and ±100 for the full control effect; nearly all actives have a fitted effect of over 70% in size
TGFb CCL64 inh – qHTS for Inhibitors of TGF-b: CCL64 Cells Orthogonal Assay for Cherry Picks. shares compounds with TGFb SMAD3 inh. CCL64 CAGA-GFP reporter, TGF-b stimulated, GFP fluorescence, 18 h. Potency, µM (doses to about 46.1 µM), for inactives: at the top dose activity, negative = inhibition, most hits filed as inhibitors. 1,600 compounds, 41% hits. AID 720536, 2013; also: nearly all actives have a fitted effect of over 65% in size
COP TGFb inh – qHTS for Inhibitors of TGF-b: Hit Validation in HepG2 Cells using COP promoter | Potency, µM (top dose mostly 46.1 µM), inactives show top-dose activity, negative = inhibition, actives largely listed as inhibitors | HepG2 COP-GFP TGF-b reporter, GFP fluorescence, 18 h; cells stimulated by added recombinant TGF-beta | shares compounds with TGFb SMAD3 inh | 1,600 compounds, 3% hits; also: nearly all actives have a fitted effect of over 70% in size
Numbers without * were called inactive; i = inactive; ? = inconclusive; · = no result shown; [ ] = dose if it differs, or a comment. Calls follow the shape of the dose curve; as a rule, active = well fitted curve in the direction sought with a large enough effect; inconclusive = small, poorly fitted or top-dose-only effect, or another doubt; inactive = no such curve, though single readings can be large; an effect the other way counts as inactive or inconclusive. Potency is read from the fitted curve at half-maximal effect.

SMILES	HepG2 tox-1	Apoferritin bind	ATXN2 expr inh	TGFb SMAD3 inh	ATXN viability	TGFb CAGA inh	HepG2 tox-2	TGFb CCL64 inh	COP TGFb inh
c1ccc(OC2CCCCC2N2CCOCC2)cc1 (stereo not given)	1%	·	·	-2%	i	·	·	·	·
CCNC(=S)Nc1ccc2cn[nH]c2c1	-4%	3%	-20%	10%	i	·	·	·	·
Cc1cc(C)c2nc(N3C(=O)C(O)=C(C(=O)c4ccco4)C3c3ccco3)sc2c1 (stereo not given)	-36%	?	-1%	13%	i	·	·	·	·
O=C(NCCc1ccccc1)c1ccc(CSc2nc3ccncc3n2Cc2cccc(F)c2)cc1	-6%	54%	·	?	·	·	·	·	·
COc1ccc(S(=O)(=O)NCCc2csc(-c3ccc(F)cc3)n2)cc1	-15%	-9%	?	?	?	·	·	·	·
CS/C(=N\S(=O)(=O)c1cccs1)Nc1ccc(F)c(Cl)c1	-4%	-16%	-9%	8.9µM*	i	?	-14%	-19%	-7%
CCOC(=O)N(C)c1c(CC)nc2c(OCc3ccc(C(F)(F)F)cc3)cccn12	-12%	·	?	?	i	?	-19%	4%	0%
COc1cc(/C=C(\C#N)C(N)=O)ccc1OS(=O)(=O)c1ccc(C)cc1	-19%	-10%	-2%	8%	i	·	·	·	·
COC(=O)[C@@H]1C[C@@H](NC(=O)c2cccc3c(C)c(C)[nH]c23)CN1Cc1cccc2ccccc12	·	·	·	·	i	·	·	·	·
O=c1c2cn[nH]c2nc(SCc2ccccc2F)n1-c1ccc(Br)cc1	16µM*	-3%	-34%	10µM*	i	?	?	?	77%
CN(C(=O)/C=C/c1ccc([N+](=O)[O-])s1)c1ccccc1	11µM*	?	?	10µM*	·	23µM*	?	21µM*	?
Cc1ccc(-c2csc3ncnc(SCC(=O)O)c23)cc1	0%	3%	-3%	4%	i	·	·	·	·
COc1ccc(CNC(=O)c2nc(S(=O)(=O)Cc3ccccc3)ncc2Cl)cc1	13µM*	-12%	·	6.3µM*	18µM*	3.7µM*	16µM*	2.3µM*	?
Cc1ccc(Cl)cc1N1CCN(C(=S)NCc2ccco2)CC1	-19%	?	-20%	16µM*	i	16µM*	?	?	38%
CCc1ccc(OCC(=O)Nc2ccc(-c3cc4ccccc4oc3=O)c(OC)c2)cc1	-5%	51%	-18%	?	?	?	-13%	9%	12%
CC(=O)N(Cc1ccc(F)cc1)C1=C(NCc2ccccc2)C(=O)c2ccccc2C1=O	3.2µM*	54%	11µM*	6.3µM*	22µM*	7.3µM*	3.7µM*	3.7µM*	?
Cc1ccc(S(=O)(=O)Nc2ccc3c(c2)C(=O)N([C@H](C)CO)C[C@H](C)[C@@H](CN(C)Cc2ccc(-c4ccccc4)cc2)O3)cc1	-16%	·	0%	10µM*	?	9.2µM*	?	21µM*	61%
Cc1csc2ncc(C(=O)NC(C)c3ccccc3)c(=O)n12 (stereo not given)	-13%	-7%	-17%	-8%	?	·	·	·	·
COc1ccccc1CN1CCC(n2cc(C(=O)N3CCCCC3)nn2)CC1	·	·	·	·	i	·	·	·	·
CCC(=O)NC(c1ccc(OC)cc1)c1cc(Cl)c2cccnc2c1O (stereo not given)	-32%	-5%	?	7.9µM*	i	-24%	?	8.2µM*	21%
OCC1OC(n2cnc3c(NCc4ccco4)ncnc32)C(O)C1O (stereo not given)	-88%	5%	?	5µM*	?	5.8µM*	18µM*	12µM*	33%
O=C(C[n+]1ccccc1Cl)c1ccc(Br)cc1	-5%	·	·	-11%	·	·	·	·	·
CCC1C(=O)NCCN1Cc1ccc2c(c1)CN(Cc1ccc(OC)cc1OC)CCO2 (stereo not given)	·	·	·	·	i	·	·	·	·
O=C(O)[C@H](CC(=O)N1C[C@@H]2CCCC[C@H]2C1)Cc1ccccc1	·	·	12%	·	·	·	·	·	·
C/C(=C(\CCOC(=O)c1ccccc1)SS/C(CCOC(=O)c1ccccc1)=C(/C)N(C=O)Cc1cnc(C)nc1N)N(C=O)Cc1cnc(C)nc1N	·	·	·	·	i	·	·	·	·
SMILES	HepG2 tox-1	Apoferritin bind	ATXN2 expr inh	TGFb SMAD3 inh	ATXN viability	TGFb CAGA inh	HepG2 tox-2	TGFb CCL64 inh	COP TGFb inh
NCCCNc1nc(N)c([N+](=O)[O-])c(NC2CCCCC2)n1	-32%	3%	·	5µM*	i	4.6µM*	?	5.8µM*	94%
O=C(/C=C/c1cccc([N+](=O)[O-])c1)c1ccc([N+](=O)[O-])o1	4.5µM*	·	?	1.3µM*	3.5µM*	2.9µM*	8.2µM*	1.6µM*	?
c1ccc2sc(C3CCN(Cc4nnnn4Cc4ccc5c(c4)OCO5)CC3)nc2c1	-29%	-1%	-19%	14µM*	i	?	-21%	27%	-5%
COc1ccccc1CNC(=O)C(C)n1c(=O)cc(C(F)(F)F)c2c(C)nn(C)c21 (stereo not given)	-5%	-2%	-2%	?	i	·	·	·	·
COC(=O)CSc1cccc2c1C(=O)CC2c1ccccc1 (stereo not given)	3%	-8%	·	2%	i	·	·	·	·
CNc1ccc(/C=C2\COc3ccccc3C2=O)cc1[N+](=O)[O-]	6%	1%	43%	16%	i	·	·	·	·
COc1ccc(C(=O)/C=C/C(=O)N(Cc2ccc(F)cc2)C(C(=O)NC2CCCCC2)c2ccncc2)c(O)c1 (stereo not given)	2%	?	-29%	10µM*	?	?	-18%	13µM*	35%

From PubChem BioAssay
